According to PubChem BioAssay AID1159580 (chemical genetic matrix, 2015):
Where “and” joins values, the source holds several entries; their conditions need not be identical. Identical values can stand only once. The whole screen tested about 5,500 compounds, of which about 2,000 (36%) were called active. About 18% were inconclusive and are not listed. Cut-off read from the data, not from the text of the source: active = normalized growth mostly below about 0.91 (no sharp cut-off); inconclusive = no clear call, values can overlap the other calls; inactive = mostly above about 0.92. Some of the results follow.

Test: chemical genetic growth profiling, strain panel (AID 1159580);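 note: tested at 20 µM; growth read once vehicle control cultures reached saturation at 30 °C; 1 = growth at the plate median or of vehicle wells; lower values mean less growth of the strain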
Conditions: S. cerevisiae deletion strains, growth OD

Measured: normalized growth

Cc1cc(=O)[nH]c(=S)[nH]1
inactive: locus YAL013W, strain DEP1, active compounds read low 1.01 | locus YAL021C, strain ccr4, active compounds read low 0.956 | locus YAL026C, strain drs2, active compounds read low 0.974 | locus YAL030W, strain snc1, active compounds read low 0.98 | locus YBL061C, strain skt5, active compounds read low 0.987 | locus YBR009C, strain hhf1, active compounds read low 0.954 | locus YBR021W, strain FUR4, active compounds read low 0.986 | locus YBR023C, strain chs3, active compounds read low 0.977 | locus YBR171W, strain sec66, active compounds read low 0.987 | locus YBR229C, strain ROT2, active compounds read low 1.01 | locus YBR231C, strain swc5, active compounds read low 0.989 | locus YBR279W, strain paf1, active compounds read low 0.973 | locus YCL011C, strain gbp2, active compounds read low 0.964 | locus YCL016C, strain dcc1, active compounds read low 0.96 | locus YCL029C, strain bik1, active compounds read low 1.02 | locus YCL061C, strain MRC1, active compounds read low 0.926 | locus YCL069W, strain vba3, active compounds read low 0.97 | locus YCR088W, strain abp1, active compounds read low 0.978 | locus YDL005C, strain med2, active compounds read low 0.97 | locus YDL035C, strain GPR1, active compounds read low 0.993 | locus YDL040C, strain nat1, active compounds read low 0.977 | locus YDL074C, strain BRE1, active compounds read low 1.03 | locus YDL101C, strain DUN1, active compounds read low 1.03 | locus YDL134C, strain PPH21, active compounds read low 1 | locus YDL185W, strain tfp1, active compounds read low 1.02 | locus YDL192W, strain arf1, active compounds read low 1 | locus YDR001C, strain nth1, active compounds read low 0.972 | locus YDR069C, strain doa4, active compounds read low 0.982 | locus YDR101C, strain arx1, active compounds read low 0.998 | locus YDR137W, strain rgp1, active compounds read low 0.958 | locus YDR150W, strain NUM1, active compounds read low 1.01 | locus YDR159W, strain sac3, active compounds read low 0.937 | locus YDR162C, strain NBP2, active compounds read low 1.01 | locus YDR195W, strain ref2 0.948 | locus YDR297W, strain sur2, active compounds read low 0.963 | locus YDR318W, strain mcm21, active compounds read low 1.03 | locus YDR334W, strain swr1, active compounds read low 0.973 | locus YDR335W, strain msn5, active compounds read low 0.968 | locus YDR388W, active compounds read low 1.01 | locus YDR392W, strain spt3, active compounds read low 0.929 | locus YDR502C, strain sam2, active compounds read low 0.999 | locus YEL003W, strain gim4, active compounds read low 0.965 | locus YEL037C, strain rad23, active compounds read low 0.98 | locus YEL061C, strain CIN8 (second series), active compounds read low 0.973 | locus YEL061C, strain CIN8, active compounds read low 1 | locus YER015W, strain faa2, active compounds read low 0.989 | locus YER016W, strain bim1, active compounds read low 0.938 | locus YER110C, active compounds read low 1.01 | locus YER111C, strain swi4, active compounds read low 0.976 | locus YER155C, strain BEM2 (second series), active compounds read low 1.01 | locus YER155C, strain BEM2, active compounds read low 1.01 | locus YER167W, strain BCK2, active compounds read low 0.996 | locus YFR010W, strain ubp6, active compounds read low 0.97 | locus YGL078C, strain dbp3, active compounds read low 0.991 | locus YGL086W, strain mad1, active compounds read low 1 | locus YGL167C, strain pmr1, active compounds read low 0.968 | locus YGL173C, strain kem1, active compounds read low 0.968 | locus YGL227W, strain vid30, active compounds read low 0.986 | locus YGL240W, strain doc1, active compounds read low 0.988 | locus YGL248W, strain PDE1, active compounds read low 1.01 | locus YGL253W, strain hxk2, active compounds read low 0.949 | locus YGR078C, strain PAC10, active compounds read low 1.02 | locus YGR135W, strain pre9, active compounds read low 1 | locus YGR229C, strain SMI1, active compounds read low 1.01 | locus YGR252W, strain gcn5, active compounds read low 0.978 | locus YHR013C, strain ard1, active compounds read low 0.914 | locus YHR027C, strain rpn1, active compounds read low 0.965 | locus YHR030C, strain SLT2, active compounds read low 1.01 and 1.08 | locus YHR079C, strain IRE1 (second series), active compounds read low 1.01 | locus YHR079C, strain IRE1, active compounds read low 1.05 | locus YHR094C, strain hxt1, active compounds read low 1.01 | locus YHR129C, strain ARP1, active compounds read low 1.02 | locus YHR142W, strain chs7, active compounds read low 0.952 | locus YHR200W, strain rpn10, active compounds read low 1 | locus YIL066C, strain RNR3, active compounds read low 1.01 | locus YIL073C, strain SPO22, active compounds read low 1.04 | locus YIL125W, strain kgd1, active compounds read low 1 | locus YIR030C, strain dcg1, active compounds read low 1 | locus YJL092W, strain hpr5, active compounds read low 0.987 | locus YJL095W, strain BCK1 (second series), active compounds read low 0.978 | locus YJL095W, strain BCK1, active compounds read low 1.04 | locus YJL115W, strain asf1, active compounds read low 0.97 | locus YJL129C, strain trk1, active compounds read low 0.971 | locus YJL134W, strain LCB3, active compounds read low 1.01 | locus YJL154C, strain vps35, active compounds read low 0.972 | locus YJL164C, strain tpk1, active compounds read low 0.947 | locus YJL166W, strain qcr8, active compounds read low 0.976 | locus YJL168C, strain set2, active compounds read low 1.01 | locus YJL187C, strain SWE1 (second series), active compounds read low 1.03 | locus YJL187C, strain SWE1, active compounds read low 0.976 | locus YJR043C, strain POL32, active compounds read low 1.02 | locus YJR066W, strain TOR1, active compounds read low 0.996
